Where “and” joins values, the source holds several entries; their conditions need not be identical. Identical values can stand only once. Calls of active or inactive are those of the source. Unless noted, how the calls were made is not given here.

These results are taken from PubChem BioAssay.

Assay [1] relates to Aerobactin synthetase IucA (Klebsiella pneumoniae). Briefly: IucA aerobactin synthetase inhibitors, biochemical, Tocris library, absorbance (AID 1345561).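 Further: 100% = enzyme without compound and 0% = no enzyme.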 Particulars: purified IucA enzyme assay, absorbance (OD) read-out; stronger effect = lower value;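 tested at 8 µM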.
A short description of assay [2]: sensitizers of A549 cells to miR-34 induction, primary screen, imaging, A549 dox-inducible miR-34, nuclei and caspase counts (AID 1347080;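 active means compounds whose cell count with miR-34 switched on is under 0.7 times the count with it off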). The conditions noted are these: A549 miR-34 inducible, Hoechst nuclei count, 48 h.
Assay [3] in a line: viability rescue of complex I mutant cybrids, primary screen, cell-based, galactose medium, ATP luminescence (AID 1645843;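 active means z-score of at least 1.8 in each of two replicates, scored against plate mean and spread of sample wells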;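 further: positive z means more ATP and so rescue of galactose-driven cybrid death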). The conditions noted are these: complex I mutant cybrid cells, 72 h, stronger effect = higher value.
Assay [4] is described as follows: circadian clock period modulators, cell-based, LOPAC library, luminescence reporter (AID 2774).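 Further: values are relative to mean of DMSO wells on each plate.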 Particulars: circadian reporter cells, at 7 µM, actives lie on both sides.
Assay [5] in a line: liver-stage malaria parasite growth inhibition, primary screen, cell-based, HepG2, luciferase luminescence, HepG2 viability (AID 624349; in the data active means parasite load remaining mostly below about 12%, no sharp cut-off; inactive means mostly above about 10%;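 further: 100% = mean of DMSO negative control wells on the same plate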). Particulars: P. berghei liver stage in HepG2, luciferase luminescence, concentration not given here; parasite load remaining: stronger effect = lower value; viability: measured here: HepG2 viability without parasites.
Assay [6] deals with Hepatitis C virus NS3 helicase. Briefly: HCV NS3 helicase inhibitors, primary screen, biochemical, fluorescence polarization, LOPAC1280 library (AID 687035; in the data active means inhibition above about 37%). Particulars: Purified HCV NS3 helicase, Cy5-dT15 ssDNA binding fluorescence polarization; stronger effect = higher value; concentration not given here.
Assay [7] is described as follows: Cy5 fluorescence quenching or enhancement artefacts, artefact control for HCV NS3 helicase inhibitor project, biochemical, LOPAC1280 (AID 687037). Particulars: Cy5-DNA-NS3h complex fluorescence interference counterscreen.
Setting [8] is: stronger effect = lower value, cell number ratio, induced over uninduced.
Setting [9] is: measured here: relative caspase fold change +Dox/-Dox.
[10] abbreviates: measured here: total cells with miR-34 induction, stronger effect = lower value.
Where [11] appears, read: measured here: total cells without miR-34 induction.

Consider `CC(=O)N(O)[C@@H]1c2cc(C#N)ccc2OC(C)(C)[C@H]1O`, for which the remaining activity in assay [1] is 89.1% (inactive). Moreover, the fold change in assay [2] (setting [8]) was 0.882 (inactive); in assay [2] (setting [9]), 2.17. The cell count in assay [2] (setting [10]) was 8800; in assay [2] (setting [11]), 9980. The z-score in assay [3] is 0.655 (inactive).
For the compound `Nc1nc2c(nc(Br)n2[C@@H]2O[C@@H]3COP(=O)(O)O[C@H]3[C@H]2O)c(=O)[nH]1`, the remaining activity in assay [1] is 113% (inactive). In addition, the fold change in assay [2] (setting [8]) was 0.972 (inactive); in assay [2] (setting [9]) it was 0.761. In addition, the cell count in assay [2] (setting [10]) was found to be 9650; in assay [2] (setting [11]), 9930. Further, the z-score in assay [3] is -0.25 (inactive).
As for `Cc1c[nH]c(=O)n(CCCN2CCN(c3ccccc3OCC(F)(F)F)CC2)c1=O`, in assay [1], the remaining activity is 126% (inactive). For the same compound, the fold change in assay [2] (setting [8]) is 0.952 (inactive); in assay [2] (setting [9]), 0.729. The cell count in assay [2] (setting [10]) turned out to be 10000; in assay [2] (setting [11]), 10500. Moreover, in assay [3], the z-score is -0.38 (inactive).
Turning to `CC1=C(/C=C/C(=C/C=C/C(C)=C/C(=O)O)c2ccc(C)cc2)C(C)(C)CCC1`, in assay [1], the remaining activity was 105% (inactive). Also, the figures for the fold change in assay [2] (setting [8]) and in assay [2] (setting [9]) were 0.936 (inactive) and 1.77, respectively. Moreover, the cell count in assay [2] (setting [10]) is 6950; in assay [2] (setting [11]), 7420. Moreover, in assay [3], the z-score is 0.99 (inactive).
For the compound `O=C(/C=C/c1ccccc1)NC(NC(=S)Nc1ccc(Cl)cc1)C(Cl)(Cl)Cl` (stereo not given), the remaining activity in assay [1] was 118% (inactive). Further, the fold change in assay [2] (setting [8]) is 0.939 (inactive); in assay [2] (setting [9]), 1.5. In addition, the cell count in assay [2] (setting [10]) worked out at 2530; in assay [2] (setting [11]), 2700. Further, in assay [3], the z-score was -0.74 (inactive).
Take `CC(=O)NC1=NN(C(C)=O)C(C)(c2ccccc2)S1` (stereo not given): in assay [1], the remaining activity is 109% (inactive). Moreover, the fold change in assay [2] (setting [8]) was 1.17 (inactive); in assay [2] (setting [9]), 2.25. In addition, the cell count in assay [2] (setting [10]) is 1640; in assay [2] (setting [11]), 1400. Moreover, in assay [3], the z-score is -0.275 (inactive).
Turning to `CC(C)SC(=N)N`, the remaining activity in assay [1] is 92% (inactive). Also, the fold change was 0.945 (inactive) and 0.931 (inactive) in assay [2] (setting [8]); 0.992 and 1.03 in assay [2] (setting [9]). Besides, the cell count is 5980 and 8810 in assay [2] (setting [10]); 6320 and 9460 in assay [2] (setting [11]). For the same compound, the z-score in assay [3] is 0.865 (inactive).
Take `COc1ccc2[nH]c(I)c(CCNC(C)=O)c2c1`: the period change in assay [4] was -0.075 h (inactive). Moreover, in assay [1], the remaining activity was 98.4% (inactive). Moreover, the fold change was 0.928 (inactive) in assay [2] (setting [8]) and 0.922 in assay [2] (setting [9]). Also, the cell count in assay [2] (setting [10]) came out at 8770; in assay [2] (setting [11]), 9460. Also, the z-score in assay [3] was 0.09 (inactive).
Regarding `O=c1cc(N2CCNCC2)oc2c(-c3ccccc3)cccc12`, in assay [5], the parasite load remaining is 25.4% (inactive). The viability in assay [5] is 90.4%. The remaining activity in assay [1] was 83.1% (inactive). Moreover, the fold change in assay [2] (setting [8]) was 0.968 (inactive); in assay [2] (setting [9]), 1.21. The results for the cell count in assay [2] (setting [10]) and in assay [2] (setting [11]) were 7780 and 8040, respectively. Further, the z-score in assay [3] was 1.52 (inactive).
In the case of `CS(=O)(=O)Nc1c(O)ccc2c1CCCC2C1=NCCN1` (stereo not given), in assay [1], the remaining activity was 114% (inactive). Moreover, the fold change was 1 (inactive) in assay [2] (setting [8]) and 0.792 in assay [2] (setting [9]). Moreover, the cell count in assay [2] (setting [10]) came out at 9080; in assay [2] (setting [11]), 9050. The z-score in assay [3] is -0.21 (inactive).
`CC(C)[C@H](CO)Nc1nc(Nc2cc(N)cc(Cl)c2)c2ncn(C(C)C)c2n1`: the parasite load remaining in assay [5] is 38.5% (inactive). Also, the viability in assay [5] came to 101%. The remaining activity in assay [1] was 103% (inactive). Further, the values for the fold change in assay [2] (setting [8]) and in assay [2] (setting [9]) were 1.06 (inactive) and 1.14, respectively. For the same compound, the figures for the cell count in assay [2] (setting [10]) and in assay [2] (setting [11]) were 1230 and 1160, respectively. For the same compound, the z-score in assay [3] is -0.555 (inactive).
Take `C#CCN1C(C)=C(C(=O)OC)C(c2cccc([N+](=O)[O-])c2)C(C(=O)OCC)=C1C` (stereo not given): the period change in assay [4] is -0.025 h (inactive). Further, the inhibition in assay [6] is 1% (inactive). The fluorescence ratio (interference) in assay [7] is 0.9 (inactive). In assay [1], the remaining activity is 122% (inactive). The fold change in assay [2] (setting [8]) is 0.951 (inactive); in assay [2] (setting [9]), 0.816. In addition, the cell count was 7120 in assay [2] (setting [10]) and 7490 in assay [2] (setting [11]). For the same compound, in assay [3], the z-score was -0.3 (inactive).
